PubChem BioAssay AID1159580 (chemical genetic matrix, 2015)
In all, about 5,500 compounds went through this assay and about 2,000 (36%) were called active. Roughly 18% stayed inconclusive and do not appear here. This is one part of the list. Unmarked numbers belong to inactive results. Cut-off read from the data, not from the text of the source: active = normalized growth mostly below about 0.91 (no sharp cut-off); inconclusive = no clear call, values can overlap the other calls; inactive = mostly above about 0.92.

Assay: chemical genetic growth profiling, strain panel (AID 1159580);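 note: tested at 20 µM; growth read once vehicle control cultures reached saturation at 30 °C; 1 = growth at the plate median or of vehicle wells; lower values mean less growth of the strain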
Conditions: growth OD

In the case of `CC(=O)Nc1ccc(OC(=O)c2ccccc2O)cc1`, the normalized growth (S. cerevisiae deletion strains, locus YJR066W, strain TOR1, stronger effect = lower value) is reported as 0.929, the normalized growth (S. cerevisiae deletion strains, locus YJR075W, strain HOC1, stronger effect = lower value) is reported as 0.85 (active) and the normalized growth (S. cerevisiae deletion strains, locus YKL009W, strain mrt4, stronger effect = lower value) is reported as 0.848 (active). It also gave a normalized growth (S. cerevisiae deletion strains, locus YKL068W, stronger effect = lower value) of 0.96, a normalized growth (S. cerevisiae deletion strains, locus YKL085W, strain MDH1 (second series), stronger effect = lower value) of 0.95 and a normalized growth (S. cerevisiae deletion strains, locus YKL085W, strain MDH1, stronger effect = lower value) of 0.95. The normalized growth (S. cerevisiae deletion strains, locus YKL160W, strain elf1, stronger effect = lower value) was 0.978, the normalized growth (S. cerevisiae deletion strains, locus YKL190W, strain CNB1, stronger effect = lower value) was 0.987 and the normalized growth (S. cerevisiae deletion strains, locus YKR001C, strain vps1, stronger effect = lower value) was 0.794 (active). The normalized growth (S. cerevisiae deletion strains, locus YKR026C, strain gcn3, stronger effect = lower value) was 0.965, the normalized growth (S. cerevisiae deletion strains, locus YKR091W, strain srl3, stronger effect = lower value) was 0.962 and the normalized growth (S. cerevisiae deletion strains, locus YLL001W, strain dnm1, stronger effect = lower value) was 0.96. It also gave a normalized growth (S. cerevisiae deletion strains, locus YLL026W, stronger effect = lower value) of 0.978, a normalized growth (S. cerevisiae deletion strains, locus YLL041C, strain sdh2, stronger effect = lower value) of 0.995 and a normalized growth (S. cerevisiae deletion strains, locus YLR027C, strain aat2, stronger effect = lower value) of 0.992. It also gave a normalized growth (S. cerevisiae deletion strains, locus YLR039C, strain RIC1, stronger effect = lower value) of 0.676, a normalized growth (S. cerevisiae deletion strains, locus YLR058C, strain SHM2, stronger effect = lower value) of 0.941 and a normalized growth (S. cerevisiae deletion strains, locus YLR102C, strain apc9, stronger effect = lower value) of 0.943. The normalized growth (S. cerevisiae deletion strains, locus YLR113W, strain HOG1, stronger effect = lower value) was 0.901, the normalized growth (S. cerevisiae deletion strains, locus YLR221C, strain rsa3, stronger effect = lower value) was 0.871 (active) and the normalized growth (S. cerevisiae deletion strains, locus YLR258W, strain gsy2, stronger effect = lower value) was 0.918. The normalized growth (S. cerevisiae deletion strains, locus YLR262C, strain YPT6 (second series), stronger effect = lower value) was 0.972, the normalized growth (S. cerevisiae deletion strains, locus YLR262C, strain YPT6, stronger effect = lower value) was 0.733 and the normalized growth (S. cerevisiae deletion strains, locus YLR268W, strain sec22, stronger effect = lower value) was 0.894. For the same molecule, the normalized growth (S. cerevisiae deletion strains, locus YLR320W, strain mms22, stronger effect = lower value) was 0.832 (active), the normalized growth (S. cerevisiae deletion strains, locus YLR330W, strain CHS5, stronger effect = lower value) was 0.959 and the normalized growth (S. cerevisiae deletion strains, locus YLR342W, strain FKS1 (second series), stronger effect = lower value) was 0.938. The normalized growth (S. cerevisiae deletion strains, locus YLR342W, strain FKS1, stronger effect = lower value) was 1.01, the normalized growth (S. cerevisiae deletion strains, locus YLR357W, strain rsc2, stronger effect = lower value) was 0.929 and the normalized growth (S. cerevisiae deletion strains, locus YLR370C, strain arc18, stronger effect = lower value) was 0.934. The normalized growth (S. cerevisiae deletion strains, locus YLR371W, strain rom2, stronger effect = lower value) was 0.952, the normalized growth (S. cerevisiae deletion strains, locus YLR384C, strain iki3, stronger effect = lower value) was 1 and the normalized growth (S. cerevisiae deletion strains, locus YLR418C, strain cdc73, stronger effect = lower value) was 0.682 (active). For the same molecule, the normalized growth (S. cerevisiae deletion strains, locus YML016C, strain PPZ1, stronger effect = lower value) was 0.977, the normalized growth (S. cerevisiae deletion strains, locus YML032C, strain rad52, stronger effect = lower value) was 0.897 (active) and the normalized growth (S. cerevisiae deletion strains, locus YML120C, strain ndi1, stronger effect = lower value) was 0.951. The normalized growth (S. cerevisiae deletion strains, locus YML124C, strain tub3, stronger effect = lower value) was 0.955, the normalized growth (S. cerevisiae deletion strains, locus YMR058W, strain fet3, stronger effect = lower value) was 0.939 and the normalized growth (S. cerevisiae deletion strains, locus YMR078C, strain ctf18, stronger effect = lower value) was 0.935. It also gave a normalized growth (S. cerevisiae deletion strains, locus YMR125W, strain sto1, stronger effect = lower value) of 0.982, a normalized growth (S. cerevisiae deletion strains, locus YMR129W, stronger effect = lower value) of 0.989 and a normalized growth (S. cerevisiae deletion strains, locus YMR205C, strain PFK2, stronger effect = lower value) of 0.967. It also gave a normalized growth (S. cerevisiae deletion strains, locus YMR223W, strain ubp8, stronger effect = lower value) of 0.938, a normalized growth (S. cerevisiae deletion strains, locus YMR231W, strain pep5, stronger effect = lower value) of 1.01 and a normalized growth (S. cerevisiae deletion strains, locus YMR307W, strain GAS1, stronger effect = lower value) of 0.707. For the same molecule, the normalized growth (S. cerevisiae deletion strains, locus YNL067W, strain RPL9B, stronger effect = lower value) was 0.897, the normalized growth (S. cerevisiae deletion strains, locus YNL071W, strain lat1, stronger effect = lower value) was 0.809 (active) and the normalized growth (S. cerevisiae deletion strains, locus YNL153C, strain GIM3, stronger effect = lower value) was 0.936. The normalized growth (S. cerevisiae deletion strains, locus YNL183C, strain NPR1, stronger effect = lower value) was 0.858, the normalized growth (S. cerevisiae deletion strains, locus YNL209W, strain ssb2, stronger effect = lower value) was 0.95 and the normalized growth (S. cerevisiae deletion strains, locus YNL233W, strain BNI4, stronger effect = lower value) was 0.832 (active). For the same molecule, the normalized growth (S. cerevisiae deletion strains, locus YNL248C, strain rpa49, stronger effect = lower value) was 0.862 (active), the normalized growth (S. cerevisiae deletion strains, locus YNL250W, strain rad50, stronger effect = lower value) was 0.978 and the normalized growth (S. cerevisiae deletion strains, locus YNL271C, strain bni1, stronger effect = lower value) was 0.955. For the same molecule, the normalized growth (S. cerevisiae deletion strains, locus YNL298W, strain CLA4, stronger effect = lower value) was 0.925, the normalized growth (S. cerevisiae deletion strains, locus YNL307C, strain MCK1, stronger effect = lower value) was 0.576 (active) and the normalized growth (S. cerevisiae deletion strains, locus YNL322C, strain KRE1 (second series), stronger effect = lower value) was 0.888 (active). For the same molecule, the normalized growth (S. cerevisiae deletion strains, locus YNR049C, strain mso1, stronger effect = lower value) was 0.964, the normalized growth (S. cerevisiae deletion strains, locus YNR052C, strain pop2, stronger effect = lower value) was 0.98 and the normalized growth (S. cerevisiae deletion strains, locus YOL006C, strain TOP1, stronger effect = lower value) was 0.463 (active). It also gave a normalized growth (S. cerevisiae deletion strains, locus YOL012C, strain htz1) of 0.544, a normalized growth (S. cerevisiae deletion strains, locus YOL147C, strain pex11, stronger effect = lower value) of 0.943 and a normalized growth (S. cerevisiae deletion strains, locus YOR001W, strain rrp6, stronger effect = lower value) of 0.962. For the same molecule, the normalized growth (S. cerevisiae deletion strains, locus YOR061W, strain CKA2, stronger effect = lower value) was 0.967, the normalized growth (S. cerevisiae deletion strains, locus YOR069W, strain VPS5, stronger effect = lower value) was 0.985 and the normalized growth (S. cerevisiae deletion strains, locus YOR070C, strain gyp1, stronger effect = lower value) was 0.932. The normalized growth (S. cerevisiae deletion strains, locus YOR080W, strain dia2, stronger effect = lower value) was 1.02, the normalized growth (S. cerevisiae deletion strains, locus YOR083W, strain WHI5, stronger effect = lower value) was 0.928 and the normalized growth (S. cerevisiae deletion strains, locus YOR106W, strain vam3, stronger effect = lower value) was 0.954. For the same molecule, the normalized growth (S. cerevisiae deletion strains, locus YOR136W, strain idh2, stronger effect = lower value) was 0.948, the normalized growth (S. cerevisiae deletion strains, locus YOR144C, strain elg1, stronger effect = lower value) was 0.947 and the normalized growth (S. cerevisiae deletion strains, locus YOR184W, strain ser1, stronger effect = lower value) was 0.756 (active). The normalized growth (S. cerevisiae deletion strains, locus YOR231W, strain MKK1, stronger effect = lower value) was 0.909, the normalized growth (S. cerevisiae deletion strains, locus YOR265W, strain rbl2, stronger effect = lower value) was 0.987 and the normalized growth (S. cerevisiae deletion strains, locus YOR270C, strain vph1, stronger effect = lower value) was 0.635 (active). The normalized growth (S. cerevisiae deletion strains, locus YOR290C, strain snf2, stronger effect = lower value) was 0.857 (active), the normalized growth (S. cerevisiae deletion strains, locus YOR316C, strain cot1, stronger effect = lower value) was 0.947 and the normalized growth (S. cerevisiae deletion strains, locus YPL051W, strain arl3, stronger effect = lower value) was 0.957. For the same molecule, the normalized growth (S. cerevisiae deletion strains, locus YPL078C, strain atp4, stronger effect = lower value) was 0.83 (active), the normalized growth (S. cerevisiae deletion strains, locus YPL106C, strain sse1, stronger effect = lower value) was 0.926 and the normalized growth (S. cerevisiae deletion strains, locus YPL240C, strain hsp82, stronger effect = lower value) was 0.973. The normalized growth (S. cerevisiae deletion strains, locus YPL241C, strain CIN2, stronger effect = lower value) was 0.977, the normalized growth (S. cerevisiae deletion strains, locus YPL256C, strain CLN2, stronger effect = lower value) was 0.881 and the normalized growth (S. cerevisiae deletion strains, locus YPR119W, strain clb2, stronger effect = lower value) was 0.941. The normalized growth (S. cerevisiae deletion strains, locus YPR141C, strain kar3, stronger effect = lower value) was 0.967, the normalized growth (S. cerevisiae deletion strains, locus YPR163C, strain tif3, stronger effect = lower value) was 0.931 and the normalized growth (S. cerevisiae deletion strains, locus YPR167C, strain met16, stronger effect = lower value) was 0.94. For the same molecule, the normalized growth (S. cerevisiae deletion strains, strain wtn01, stronger effect = lower value) was 0.915 and the normalized growth (S. cerevisiae strains, strain wild type, stronger effect = lower value) was 0.952.
